# Columns and labels:
# Assay in all cases: DAPPL (digital affinity profiling via proximity ligation, sequencing); 10 mM Tris-HCl pH 7.5, 50 mM NaCl, 1 mM DTT, 4% glycerol, room temperature, 30 min; GST-TFs on glutathione beads, 16-mer random dsDNA library, 0.1% formaldehyde crosslink after washing; high values mean tight binding
# FEV = biological target: T1, FEV (Homo sapiens, UniProt Q99581 1-238); details: protein: recombinant; tags: N-terminal GST; dsDNA, one strand shown
# T1 sequence: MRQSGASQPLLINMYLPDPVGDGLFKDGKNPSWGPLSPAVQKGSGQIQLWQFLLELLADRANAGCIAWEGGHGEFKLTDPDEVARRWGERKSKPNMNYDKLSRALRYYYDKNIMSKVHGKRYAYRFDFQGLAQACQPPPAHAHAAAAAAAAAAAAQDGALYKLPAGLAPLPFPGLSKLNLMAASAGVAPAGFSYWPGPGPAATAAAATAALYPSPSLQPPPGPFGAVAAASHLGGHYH
# Summary of the method: (§1)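 The binding signal reported is, for every hexamer, its read frequency for a factor over its read frequency for the tag-only sample. Reads came from pools of yeast-expressed, GST-fused human transcription factors on glutathione beads, barcoded with DNA and mixed with that sample, which were incubated with 200 nmole of a random double-stranded 16-mer DNA library in Tris/NaCl/DTT/glycerol buffer at room temperature for 30 min. After washing, the pools were crosslinked with 0.1% formaldehyde, proximity-ligated with BsaI/T4 ligase for 1 h at 37 °C, PCR-amplified and sequenced on an Illumina NextSeq500.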
# ETV5 = ETV5 (Homo sapiens, UniProt P41161 1-510); details: protein: recombinant; tags: N-terminal GST; dsDNA, one strand shown
# Sequence of ETV5 (P41161 whole entry): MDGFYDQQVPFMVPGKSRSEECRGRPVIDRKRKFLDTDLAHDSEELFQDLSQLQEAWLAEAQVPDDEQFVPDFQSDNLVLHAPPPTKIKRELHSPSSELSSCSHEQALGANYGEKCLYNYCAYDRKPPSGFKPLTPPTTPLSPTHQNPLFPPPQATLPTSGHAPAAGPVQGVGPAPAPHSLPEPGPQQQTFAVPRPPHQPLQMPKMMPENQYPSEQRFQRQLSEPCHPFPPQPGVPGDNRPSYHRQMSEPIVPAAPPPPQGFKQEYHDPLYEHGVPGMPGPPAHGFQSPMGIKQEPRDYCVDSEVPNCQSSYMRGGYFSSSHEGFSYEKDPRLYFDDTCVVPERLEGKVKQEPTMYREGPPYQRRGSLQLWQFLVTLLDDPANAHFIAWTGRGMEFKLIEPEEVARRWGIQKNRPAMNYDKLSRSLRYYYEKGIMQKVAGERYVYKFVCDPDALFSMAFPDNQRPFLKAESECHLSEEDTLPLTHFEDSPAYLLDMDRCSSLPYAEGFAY
# Summary of the method: as §1
# HSF1 = HSF1 (Homo sapiens, UniProt Q00613 1-529); details: protein: recombinant; tags: N-terminal GST; chain copies: 3; dsDNA, one strand shown
# Sequence of HSF1 (Q00613 whole entry): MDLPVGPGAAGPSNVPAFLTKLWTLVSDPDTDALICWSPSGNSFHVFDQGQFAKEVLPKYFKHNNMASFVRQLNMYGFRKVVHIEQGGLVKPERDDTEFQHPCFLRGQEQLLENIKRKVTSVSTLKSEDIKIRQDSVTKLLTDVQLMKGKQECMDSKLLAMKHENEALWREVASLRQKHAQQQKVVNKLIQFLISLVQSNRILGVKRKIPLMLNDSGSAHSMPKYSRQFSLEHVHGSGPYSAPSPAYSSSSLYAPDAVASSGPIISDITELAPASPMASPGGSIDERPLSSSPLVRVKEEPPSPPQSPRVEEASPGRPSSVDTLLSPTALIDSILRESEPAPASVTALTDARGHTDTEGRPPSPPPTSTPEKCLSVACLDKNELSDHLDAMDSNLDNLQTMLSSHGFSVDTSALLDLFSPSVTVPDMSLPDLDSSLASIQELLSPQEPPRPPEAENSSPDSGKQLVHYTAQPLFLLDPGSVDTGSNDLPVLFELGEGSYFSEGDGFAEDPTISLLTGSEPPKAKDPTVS
# Summary of the method: as §1
# SPIC = biological target: T2, SPIC (Homo sapiens, UniProt Q8N5J4 1-248); details: protein: recombinant; tags: N-terminal GST; dsDNA, one strand shown
# T2 sequence: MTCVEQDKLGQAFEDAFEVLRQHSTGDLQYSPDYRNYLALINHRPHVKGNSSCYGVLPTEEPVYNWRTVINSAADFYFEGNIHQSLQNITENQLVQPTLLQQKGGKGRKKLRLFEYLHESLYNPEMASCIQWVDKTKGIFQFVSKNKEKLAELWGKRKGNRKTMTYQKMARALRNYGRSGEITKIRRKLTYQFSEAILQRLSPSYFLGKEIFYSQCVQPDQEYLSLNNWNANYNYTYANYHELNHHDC
# Summary of the method: as §1
# ELF4 = ELF4 (Homo sapiens, UniProt Q99607 1-663); details: protein: recombinant; tags: N-terminal GST; dsDNA, one strand shown
# Sequence of ELF4 (Q99607 whole entry): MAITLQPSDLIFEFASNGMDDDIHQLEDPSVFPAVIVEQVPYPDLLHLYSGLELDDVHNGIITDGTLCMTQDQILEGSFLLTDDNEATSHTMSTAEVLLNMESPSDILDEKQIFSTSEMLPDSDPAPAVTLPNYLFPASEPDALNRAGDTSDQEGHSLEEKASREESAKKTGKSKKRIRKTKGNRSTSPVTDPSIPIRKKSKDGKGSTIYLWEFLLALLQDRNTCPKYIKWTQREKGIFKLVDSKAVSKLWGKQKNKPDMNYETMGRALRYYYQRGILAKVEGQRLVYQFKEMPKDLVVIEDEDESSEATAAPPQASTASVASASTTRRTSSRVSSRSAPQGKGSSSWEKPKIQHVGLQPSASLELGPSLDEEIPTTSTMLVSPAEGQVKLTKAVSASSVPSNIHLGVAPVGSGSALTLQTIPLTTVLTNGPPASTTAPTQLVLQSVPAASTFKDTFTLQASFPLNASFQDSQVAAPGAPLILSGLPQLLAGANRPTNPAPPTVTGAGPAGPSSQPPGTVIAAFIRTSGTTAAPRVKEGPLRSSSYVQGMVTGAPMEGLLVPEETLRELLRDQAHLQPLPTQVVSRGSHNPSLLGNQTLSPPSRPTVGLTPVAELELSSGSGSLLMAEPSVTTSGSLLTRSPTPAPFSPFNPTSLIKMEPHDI
# Summary of the method: as §1
# ELK4 = biological target: T3, ELK4 (Homo sapiens, UniProt P28324-2 1-405); details: protein: recombinant; tags: N-terminal GST; dsDNA, one strand shown
# T3 sequence: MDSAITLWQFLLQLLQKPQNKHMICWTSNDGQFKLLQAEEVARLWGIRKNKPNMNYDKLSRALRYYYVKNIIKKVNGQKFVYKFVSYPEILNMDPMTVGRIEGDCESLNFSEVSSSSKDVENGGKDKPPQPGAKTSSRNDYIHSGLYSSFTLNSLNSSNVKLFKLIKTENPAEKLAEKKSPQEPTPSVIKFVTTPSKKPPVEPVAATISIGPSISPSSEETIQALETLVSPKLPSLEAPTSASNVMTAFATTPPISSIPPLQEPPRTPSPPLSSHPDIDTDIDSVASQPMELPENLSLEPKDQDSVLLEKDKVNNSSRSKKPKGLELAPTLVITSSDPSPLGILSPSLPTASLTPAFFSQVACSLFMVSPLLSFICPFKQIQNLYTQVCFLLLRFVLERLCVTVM
# Summary of the method: as §1
# ETV2 = biological target: T4, ETV2 (Homo sapiens, UniProt O00321 1-342); details: protein: recombinant; tags: N-terminal GST; dsDNA, one strand shown
# T4 sequence: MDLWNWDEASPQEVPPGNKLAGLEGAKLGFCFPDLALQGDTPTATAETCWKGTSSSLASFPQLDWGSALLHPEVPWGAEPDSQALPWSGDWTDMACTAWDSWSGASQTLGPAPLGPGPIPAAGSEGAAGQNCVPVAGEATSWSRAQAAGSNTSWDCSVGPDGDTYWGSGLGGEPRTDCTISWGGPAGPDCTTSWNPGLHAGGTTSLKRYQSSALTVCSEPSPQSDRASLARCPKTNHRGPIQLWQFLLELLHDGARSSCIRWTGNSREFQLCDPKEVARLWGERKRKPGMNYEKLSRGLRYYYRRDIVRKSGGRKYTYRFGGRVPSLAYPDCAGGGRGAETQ
# Summary of the method: as §1
# ELF3 = biological target: T5, ELF3 (Homo sapiens, UniProt P78545 1-371); details: protein: recombinant; tags: N-terminal GST; dsDNA, one strand shown
# T5 sequence: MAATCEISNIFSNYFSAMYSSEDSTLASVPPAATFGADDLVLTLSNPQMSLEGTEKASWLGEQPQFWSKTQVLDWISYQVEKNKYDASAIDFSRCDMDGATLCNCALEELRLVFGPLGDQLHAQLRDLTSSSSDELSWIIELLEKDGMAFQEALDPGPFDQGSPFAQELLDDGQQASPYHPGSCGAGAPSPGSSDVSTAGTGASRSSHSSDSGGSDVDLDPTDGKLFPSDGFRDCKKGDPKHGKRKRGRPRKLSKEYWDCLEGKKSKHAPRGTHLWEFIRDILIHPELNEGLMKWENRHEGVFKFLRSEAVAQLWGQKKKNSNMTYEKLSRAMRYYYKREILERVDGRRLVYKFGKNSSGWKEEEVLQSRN
# Summary of the method: as §1
# CRX = CRX (Homo sapiens, UniProt O43186 1-299); details: protein: recombinant; tags: N-terminal GST; dsDNA, one strand shown
# Sequence of CRX (O43186 whole entry): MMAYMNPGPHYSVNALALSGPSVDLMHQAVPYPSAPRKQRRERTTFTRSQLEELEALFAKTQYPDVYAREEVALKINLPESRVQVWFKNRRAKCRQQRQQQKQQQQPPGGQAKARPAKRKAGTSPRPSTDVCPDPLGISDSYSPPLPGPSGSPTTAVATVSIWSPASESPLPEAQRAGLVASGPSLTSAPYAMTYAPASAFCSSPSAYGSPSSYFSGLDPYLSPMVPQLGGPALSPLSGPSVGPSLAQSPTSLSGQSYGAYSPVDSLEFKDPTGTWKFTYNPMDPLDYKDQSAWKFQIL
# Summary of the method: as §1
# ETV1 = ETV1 (Homo sapiens, UniProt P50549 1-477); details: protein: recombinant; tags: N-terminal GST; dsDNA, one strand shown
# Sequence of ETV1 (P50549 whole entry): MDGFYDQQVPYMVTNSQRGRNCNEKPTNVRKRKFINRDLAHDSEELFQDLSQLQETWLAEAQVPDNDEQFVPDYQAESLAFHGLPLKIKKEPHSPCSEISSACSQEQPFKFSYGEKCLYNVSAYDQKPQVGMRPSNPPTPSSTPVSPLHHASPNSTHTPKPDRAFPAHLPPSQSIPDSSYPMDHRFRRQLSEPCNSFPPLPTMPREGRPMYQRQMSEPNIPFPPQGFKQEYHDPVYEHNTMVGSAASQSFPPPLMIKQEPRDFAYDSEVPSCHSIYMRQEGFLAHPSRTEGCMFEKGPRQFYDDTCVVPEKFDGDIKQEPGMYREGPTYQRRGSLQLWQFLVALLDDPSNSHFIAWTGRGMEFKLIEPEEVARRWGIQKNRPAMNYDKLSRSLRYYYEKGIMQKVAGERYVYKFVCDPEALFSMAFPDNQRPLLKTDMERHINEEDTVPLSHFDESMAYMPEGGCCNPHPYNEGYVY
# Summary of the method: as §1
# ERF = biological target: T6, ERF (Homo sapiens, UniProt P50548 1-548); details: protein: recombinant; tags: N-terminal GST; dsDNA, one strand shown
# T6 sequence: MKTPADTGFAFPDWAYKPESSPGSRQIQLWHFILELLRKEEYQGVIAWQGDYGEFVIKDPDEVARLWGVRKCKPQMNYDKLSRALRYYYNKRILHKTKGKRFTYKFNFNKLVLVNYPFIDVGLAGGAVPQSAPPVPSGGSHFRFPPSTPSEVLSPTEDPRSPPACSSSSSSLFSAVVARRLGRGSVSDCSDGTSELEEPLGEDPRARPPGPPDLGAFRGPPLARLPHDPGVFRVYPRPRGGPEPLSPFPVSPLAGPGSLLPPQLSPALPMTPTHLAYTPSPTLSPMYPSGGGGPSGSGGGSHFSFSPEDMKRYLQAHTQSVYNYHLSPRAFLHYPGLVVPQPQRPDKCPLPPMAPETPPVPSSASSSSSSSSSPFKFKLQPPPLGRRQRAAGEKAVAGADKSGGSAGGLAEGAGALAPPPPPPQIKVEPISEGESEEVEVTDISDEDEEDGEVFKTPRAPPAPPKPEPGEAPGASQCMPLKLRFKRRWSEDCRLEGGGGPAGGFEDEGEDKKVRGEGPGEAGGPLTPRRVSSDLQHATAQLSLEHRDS
# Summary of the method: as §1
# ETV3L = biological target: T7, ETV3L (Homo sapiens, UniProt Q6ZN32 1-361); details: protein: recombinant; tags: N-terminal GST; dsDNA, one strand shown
# T7 sequence: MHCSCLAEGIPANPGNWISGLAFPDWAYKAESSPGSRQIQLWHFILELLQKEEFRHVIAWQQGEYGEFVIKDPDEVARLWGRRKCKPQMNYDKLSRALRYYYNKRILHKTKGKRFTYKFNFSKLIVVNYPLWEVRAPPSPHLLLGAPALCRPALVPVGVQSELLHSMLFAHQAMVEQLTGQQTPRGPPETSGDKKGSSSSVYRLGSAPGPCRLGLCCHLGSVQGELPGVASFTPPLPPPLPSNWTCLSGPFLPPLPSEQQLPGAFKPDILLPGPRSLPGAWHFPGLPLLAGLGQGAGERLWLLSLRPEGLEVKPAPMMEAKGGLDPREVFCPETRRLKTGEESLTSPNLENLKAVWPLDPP
# Summary of the method: as §1
# ETS2 = biological target: T8, ETS2 (Homo sapiens, UniProt P15036 1-469); details: protein: recombinant; tags: N-terminal GST; dsDNA, one strand shown
# T8 sequence: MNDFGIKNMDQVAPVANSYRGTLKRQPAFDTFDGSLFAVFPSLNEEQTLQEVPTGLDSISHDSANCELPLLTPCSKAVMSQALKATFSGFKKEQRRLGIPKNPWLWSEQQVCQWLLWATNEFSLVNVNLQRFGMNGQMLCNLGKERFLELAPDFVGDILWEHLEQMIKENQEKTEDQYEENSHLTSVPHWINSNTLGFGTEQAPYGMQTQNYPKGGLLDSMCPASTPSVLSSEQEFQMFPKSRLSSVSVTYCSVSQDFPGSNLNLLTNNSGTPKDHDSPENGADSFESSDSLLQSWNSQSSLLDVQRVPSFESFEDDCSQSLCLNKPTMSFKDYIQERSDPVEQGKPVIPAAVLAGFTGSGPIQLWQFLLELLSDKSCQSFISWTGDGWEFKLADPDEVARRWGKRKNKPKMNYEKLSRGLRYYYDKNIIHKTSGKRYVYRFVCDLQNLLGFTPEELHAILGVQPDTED
# Summary of the method: as §1
# SPDEF = biological target: T9, SPDEF (Homo sapiens, UniProt O95238 1-335); details: protein: recombinant; tags: N-terminal GST; dsDNA, one strand shown
# T9 sequence: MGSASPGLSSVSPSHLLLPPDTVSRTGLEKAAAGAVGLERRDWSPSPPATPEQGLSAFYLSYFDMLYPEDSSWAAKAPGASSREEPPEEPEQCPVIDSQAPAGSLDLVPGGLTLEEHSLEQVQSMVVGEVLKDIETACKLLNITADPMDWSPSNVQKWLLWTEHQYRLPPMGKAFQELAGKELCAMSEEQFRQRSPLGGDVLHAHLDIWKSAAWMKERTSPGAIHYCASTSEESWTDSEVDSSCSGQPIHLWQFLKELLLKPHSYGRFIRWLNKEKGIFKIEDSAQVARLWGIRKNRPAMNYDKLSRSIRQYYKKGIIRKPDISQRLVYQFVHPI
# Summary of the method: as §1
# ETV7 = biological target: T10, ETV7 (Homo sapiens, UniProt Q9Y603 1-341); details: protein: recombinant; tags: N-terminal GST; dsDNA, one strand shown
# T10 sequence: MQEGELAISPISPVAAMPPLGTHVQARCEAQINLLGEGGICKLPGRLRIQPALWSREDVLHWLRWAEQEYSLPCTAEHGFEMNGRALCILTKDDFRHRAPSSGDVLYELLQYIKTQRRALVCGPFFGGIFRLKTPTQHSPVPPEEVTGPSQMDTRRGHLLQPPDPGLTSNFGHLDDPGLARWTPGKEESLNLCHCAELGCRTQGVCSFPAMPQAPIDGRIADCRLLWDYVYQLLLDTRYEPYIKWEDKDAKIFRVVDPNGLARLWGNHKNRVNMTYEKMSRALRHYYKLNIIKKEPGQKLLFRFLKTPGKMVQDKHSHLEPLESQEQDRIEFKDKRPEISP
# Summary of the method: as §1
# ELF5 = biological target: T11, ELF5 (Homo sapiens, UniProt Q9UKW6-2 1-255); details: protein: recombinant; tags: N-terminal GST; dsDNA, one strand shown
# T11 sequence: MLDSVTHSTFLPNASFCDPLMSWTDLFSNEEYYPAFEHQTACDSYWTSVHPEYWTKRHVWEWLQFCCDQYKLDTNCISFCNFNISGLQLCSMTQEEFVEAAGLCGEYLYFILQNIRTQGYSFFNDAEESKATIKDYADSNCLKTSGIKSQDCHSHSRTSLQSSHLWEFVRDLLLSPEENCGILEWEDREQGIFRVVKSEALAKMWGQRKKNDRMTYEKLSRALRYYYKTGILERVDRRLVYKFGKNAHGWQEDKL
# Summary of the method: as §1
# ETV3 = biological target: T12, ETV3 (Homo sapiens, UniProt P41162-2 1-143); details: protein: recombinant; tags: N-terminal GST; dsDNA, one strand shown
# T12 sequence: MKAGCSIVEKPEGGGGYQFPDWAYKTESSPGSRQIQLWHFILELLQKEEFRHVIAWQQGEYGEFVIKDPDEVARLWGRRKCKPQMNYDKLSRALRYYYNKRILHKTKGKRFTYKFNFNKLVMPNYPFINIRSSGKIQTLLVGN
# Summary of the method: as §1
# ETV6 = ETV6 (Homo sapiens, UniProt P41212 1-452); details: protein: recombinant; tags: N-terminal GST; dsDNA, one strand shown
# Sequence of ETV6 (P41212 whole entry): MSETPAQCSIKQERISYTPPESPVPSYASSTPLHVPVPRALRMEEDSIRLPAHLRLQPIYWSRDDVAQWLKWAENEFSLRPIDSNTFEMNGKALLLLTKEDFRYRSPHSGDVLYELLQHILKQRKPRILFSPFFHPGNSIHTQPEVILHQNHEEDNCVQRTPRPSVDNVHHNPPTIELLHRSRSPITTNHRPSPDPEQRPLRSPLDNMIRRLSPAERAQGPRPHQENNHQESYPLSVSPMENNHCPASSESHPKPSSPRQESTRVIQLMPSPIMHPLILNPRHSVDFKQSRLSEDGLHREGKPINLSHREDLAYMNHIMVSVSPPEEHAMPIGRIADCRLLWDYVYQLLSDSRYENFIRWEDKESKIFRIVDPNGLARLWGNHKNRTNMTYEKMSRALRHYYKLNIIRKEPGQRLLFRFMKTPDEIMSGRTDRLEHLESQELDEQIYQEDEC
# Summary of the method: as §1
sequence,measurement,setting,value
AACCTC,binding signal,FEV,"1.18 fold enrichment (6-mer frequency, TF over GST control)"
same,binding signal,ETV5,"1.22 fold enrichment (6-mer frequency, TF over GST control)"
same,binding signal,HSF1,"1.17 fold enrichment (6-mer frequency, TF over GST control)"
same,binding signal,SPIC,"1.4 fold enrichment (6-mer frequency, TF over GST control)"
same,binding signal,ELF4,"1.2 fold enrichment (6-mer frequency, TF over GST control)"
same,binding signal,ELK4,"1.26 fold enrichment (6-mer frequency, TF over GST control)"
same,binding signal,ETV2,"1.32 fold enrichment (6-mer frequency, TF over GST control)"
same,binding signal,ELF3,"1.28 fold enrichment (6-mer frequency, TF over GST control)"
same,binding signal,CRX,"1.11 fold enrichment (6-mer frequency, TF over GST control)"
same,binding signal,ETV1,"1.24 fold enrichment (6-mer frequency, TF over GST control)"
same,binding signal,ERF,"1.26 fold enrichment (6-mer frequency, TF over GST control)"
same,binding signal,ETV3L,"1.24 fold enrichment (6-mer frequency, TF over GST control)"
same,binding signal,ETS2,"1.18 fold enrichment (6-mer frequency, TF over GST control)"
same,binding signal,SPDEF,"1.07 fold enrichment (6-mer frequency, TF over GST control)"
same,binding signal,ETV7,"1.26 fold enrichment (6-mer frequency, TF over GST control)"
same,binding signal,ELF5,"1.17 fold enrichment (6-mer frequency, TF over GST control)"
same,binding signal,ETV3,"1.2 fold enrichment (6-mer frequency, TF over GST control)"
same,binding signal,ETV6,"1.16 fold enrichment (6-mer frequency, TF over GST control)"
